Compound activity deposited in PubChem BioAssay by National Center for Advancing Translational Sciences (NCATS).
DT40 TDP1 no CPT = qHTS for Inhibitors of human tyrosyl-DNA phosphodiesterase 1 (TDP1): qHTS in cells in absence of CPT. DT40 Tdp1-/- hTDP1 cells, no CPT, ATP luminescence, 48 h. Potency, µM (doses to about 46.2 µM), for inactives: at the highest dose activity change, negative = growth inhibition, actives largely listed as inhibitors. 420,000 compounds, 15% hits; also: potency is read from the fitted curve at half-maximal effect; nearly all actives have a fitted effect of over 55% in size
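Cells were dispensed at 400 per well, compounds added by pin tool, plates incubated ≥48 hr at 37 °C, then CellTiter-Glo added for 30 min at room temperature before luminescence reading. Line: DT40 Tdp1-/- complemented with hTDP1; camptothecin omitted.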
ALOX12 inh = Primary qHTS assay for inhibitors of human arachidonate 12S-lipoxygenase (ALOX12): Round 2; Polyunsaturated fatty acid lipoxygenase ALOX12 (Homo sapiens), P18054; purified 12hLO, xylenol orange hydroperoxide absorbance; Potency, µM (series often up to 108 µM), without a hit: at the top dose activity change, negative = inhibition, actives largely listed as inhibitors; 580,000 compounds, 1.1% hits; also: potency is read from the fitted curve at half-maximal effect
Target sequence (P18054 whole entry, looked up): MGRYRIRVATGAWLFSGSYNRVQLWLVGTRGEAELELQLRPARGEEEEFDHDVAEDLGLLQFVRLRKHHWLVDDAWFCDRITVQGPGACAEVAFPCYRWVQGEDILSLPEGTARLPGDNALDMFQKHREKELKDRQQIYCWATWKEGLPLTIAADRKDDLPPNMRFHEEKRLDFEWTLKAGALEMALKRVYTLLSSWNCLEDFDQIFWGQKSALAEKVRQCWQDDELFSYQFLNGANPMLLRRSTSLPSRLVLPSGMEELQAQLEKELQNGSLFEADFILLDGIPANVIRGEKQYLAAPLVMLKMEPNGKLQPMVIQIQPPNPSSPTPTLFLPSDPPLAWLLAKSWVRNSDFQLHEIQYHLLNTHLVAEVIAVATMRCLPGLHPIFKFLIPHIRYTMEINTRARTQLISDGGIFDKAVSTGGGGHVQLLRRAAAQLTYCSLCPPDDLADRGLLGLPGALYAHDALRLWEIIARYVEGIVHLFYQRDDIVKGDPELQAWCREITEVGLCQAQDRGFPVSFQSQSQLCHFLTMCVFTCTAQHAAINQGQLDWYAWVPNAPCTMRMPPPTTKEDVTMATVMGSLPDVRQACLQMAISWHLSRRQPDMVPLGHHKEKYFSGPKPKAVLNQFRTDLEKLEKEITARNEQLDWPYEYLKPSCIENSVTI
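Purified human 12hLO at 150 nM in 25 mM Hepes, 0.01% Triton X-100, pH 7.0, preincubated 15 min at room temperature with compound. Reaction started with 40 uM arachidonic acid, 30 min at room temperature. Hydroperoxide measured by Fe-xylenol orange, 573/405 nm absorbance ratio.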
IL-1B inflam inh = qHTS for Inhibitors of Inflammasome Signaling: IL-1-beta AlphaLISA Primary Screen. THP-1 LPS/ATP IL-1B secretion, AlphaLISA, 16 h; active compounds read low. activity change, % at 57.5 µM. 360,000 compounds, 4.7% hits. AID 743279, 2014; in the data active = activity change below about -50%; inconclusive = mostly about -30% to -49%
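THP-1 cells pretreated 1 hr with compounds (up to 57.5 uM final), then stimulated with LPS (250 ng/mL final) plus ATP (1.25 mM final); secreted IL-1B measured by AlphaLISA after 16 hr, decreased signal indicating inhibition.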
HT1080 IDH1KD tx = qHTS for induction of synthetic lethality in tumor cells producing 2HG: qHTS for the HT-1080-IDH1KD cell line; HT-1080 IDH1 knockdown viability, ATP luminescence, 48 h; Potency, µM (highest dose often 46.1 µM), for inactives: at the top dose activity, negative = toxicity, most hits filed as cytotoxic; 360,000 compounds, 2% hits; AID 686971, 2013;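 also: potency is read from the fitted curve at half-maximal effect; 0% = DMSO wells and -100% = cell-free medium wells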
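Viability of IDH1-knockdown HT-1080 fibrosarcoma cells was assessed by CellTiter-Glo after 48 h at 37 °C with titrated compound; concentration-effect curves were classified by fit quality and response size.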
TDP1 cell CPT = qHTS for Inhibitors of human tyrosyl-DNA phosphodiesterase 1 (TDP1): qHTS in cells in presence of CPT | chicken DT40 Tdp1-/-;hTDP1 cells + 20 nM CPT, ATP luminescence, 48 h | Potency, µM (highest dose often 46.2 µM), without a hit: top-dose activity change, negative = growth inhibition, hits mostly inhibitors | 420,000 compounds, 12% hits | AID 686979, 2013; also: potency is read from the fitted curve at half-maximal effect; nearly all actives have a fitted effect of over 55% in size
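Cell growth measured by CellTiter-Glo luminescence after a minimum 48 h, 37 C compound exposure with 20 nM CPT in Tdp1-knockout DT40 cells stably expressing hTDP1, seeded 400/well; qHTS titration format.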
HT1080-NT tox = qHTS for induction of synthetic lethality in tumor cells producing 2HG: qHTS for the HT-1080-NT fibrosarcoma cell line. HT-1080-NT fibrosarcoma viability, CellTiter-Glo ATP luminescence, 48 h. Potency, µM (top dose mostly 46.1 µM), for inactives: at the top dose activity, negative = less viability, most hits filed as cytotoxic. 360,000 compounds, 1.6% hits;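 also: NT is the 2HG producing partner of a matched IDH1 knockdown line; potency is read from the fitted curve at half-maximal effect; 0% = DMSO-treated cells and -100% = media-only wells without cells; nearly all actives have a fitted effect of over 55% in size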
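Compounds were tested in concentration-response format on HT-1080-NT cells for 48 hours at 37 degrees C. Cell viability came from CellTiter-Glo luminescence; curves were classified by r2, response magnitude and activity.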
Active calls of the source: *; ? = inconclusive; nt = no result given; [ ] = another dose, or the depositor's remark. Only a selection was taken, and hits are over-represented in it overall. Unless noted, calls follow the shape of the dose curve; as a rule, active = well fitted curve in the direction sought with a large enough effect; inconclusive = small, poorly fitted or top-dose-only effect, or another doubt; inactive = no such curve, though single readings can be large; an effect the other way counts as inactive or inconclusive. Unless noted, % is scaled to controls: 0 for no effect and ±100 for the full control effect.

SMILES | DT40 TDP1 no CPT | ALOX12 inh | IL-1B inflam inh | HT1080 IDH1KD tx | TDP1 cell CPT | HT1080-NT tox
CCn1cc2c3c(cccc31)CN(C(=O)Cc1ccccc1C)CC2 | nt | 12% | nt | nt | nt | nt
N#Cc1ccc(C(=O)NCC(c2ccco2)N2CCCCC2)cc1 (stereo unspecified) | 5% | 417% | 8 | 15% | 4% | 8%
O=C1C(N2CCOCC2)=Cc2cccc3cccc1c23 | ? | ? | -12 | 0% | ? | 10%
Cc1ccc(F)cc1C(=O)N1CCCC(c2cc(C(=O)Nc3ccccc3Cl)no2)C1 (stereo unspecified) | 21µM* | -15% | 23 | -70% | ? | ?
COc1cc(C(=O)Nc2nc(C)c(Cc3ccc4c(c3)OCO4)s2)cc(OC)c1OC | 2.1µM* | ? | -10 | 4.6µM* | 1.3µM* | 4.1µM*
CN1CCN(C(=S)c2ccc(OCC(=O)Nc3cccc(C(F)(F)F)c3)cc2)CC1 | 9.2µM* | -7% | ? | -20% | 21µM* | -18%
Cc1cc(S(=O)(=O)NC2CCCCC2)ccc1OCC(=O)N1CCOCC1 | -22% | 6% | 6 | 1% | -28% | 1%
Cc1ccc(CCNS(=O)(=O)c2ccc3c(c2)NC(=O)CCS3)cc1 | ? | -5% | 11 | -10% | ? | 3%
Cc1ccc(Cl)cc1-n1ncc2c(NC3CCCC3)ncnc21 | nt | -55% | nt | nt | nt | nt
CSc1ccccc1NC(C)=O | nt | -15% | nt | nt | nt | nt
N#CCC(=O)N/N=C/c1c(-c2ccccc2)n(-c2ccccc2)c2ccccc12 | 21µM* | -35% | -10 | -6% | ? | -8%
CCOC(=O)c1sc(Nc2ccc(C)cc2C)nc1C | 16µM* | ? | -17 | -5% | ? | -12%
Nc1ccccc1SCc1ccccc1Cl | -27% | ? | 10 | -1% | 0% | -21%
Cc1ccc(-c2cccc(COc3cnc4c(ccn4CC(=O)O)c3)c2)cc1 | nt | -7%[176 µM] | nt | nt | nt | nt
CC(C)c1ccc(NC(=O)CSc2nc3c(=O)n(C)c(=O)n(C)c3n2C)cc1 | nt | -1% | nt | nt | nt | nt
COc1ccc(CC(=O)N2CCC3(CC2)CC(O)CCO3)cc1Cl (stereo unspecified) | nt | 1% | nt | nt | nt | nt
Cc1ccc(S(=O)(=O)Nc2cccc3cccnc23)cc1 | 21µM* | 0% | -97* | -20% | ? | -2%
Cc1ccccc1CSc1ncc(CO)n1Cc1ccc(F)cc1 | ? | -23% | nt | nt | 18µM* | nt
Cc1ccccc1OCC(=O)N/N=C/c1cc2ccccc2nc1Cl | 15µM* | -9% | -6 | -21% | 15µM* | -16%
COc1ccc(C2=NOC3(CCN(Cc4ccc(N(C)C)cc4)C3)C2)cc1 (stereo unspecified) | nt | 28% | nt | nt | nt | nt
COc1ccc(OC)c(Nc2nc3ccccc3nc2NS(=O)(=O)c2ccc(F)cc2)c1 | nt | -4% | nt | nt | nt | nt
CC1CCCN(CC(=O)Nc2ccc(S(=O)(=O)N3C(C)CCCC3C)cc2)C1 (stereo unspecified) | 16µM* | -29% | -20 | -11% | ? | 0%
COc1ccccc1NC(=O)C1=C(C)Nc2nc(SCc3cccc(F)c3)nn2C1c1ccc(C(=O)O)cc1 (stereo unspecified) | 4% | -17% | nt | nt | -9% | nt
COc1ccc(C(=O)Nc2ccc(Cl)cc2C(=O)NCc2ccco2)cc1 | 6.5µM* | -3% | 25 | -2% | 5.2µM* | -28%
Cc1nc(N2CCN(Cc3ccccc3)CC2)c(C#N)c2c1COC(C)(C)C2 | 26µM* | -4% | -2 | -4% | ? | -2%
Cc1ccc(NC(=O)C2C(C(=O)O)C3C=CC2C32CC2)cc1 (stereo unspecified) | -16% | 0% | 18 | 1% | 3% | 1%
COC(=O)c1ccc2nc(-c3ccc(C#N)cc3)c(Cc3cccc(Cl)c3)n2c1 | 21µM* | ? | 0 | -11% | 21µM* | -4%
